# The supplement of paper PMC11417369
# ± gives the standard deviation of the averaged measurements. Over roughly 25,000 sequences, “ln(normalized median fluorescence intensity)” has its median near 7.9; the highest 2% begin near 11. The list comes from a sample in which the highest values are over-represented; it also holds similar and randomly drawn sequences.
# Test system: PfAP2-I AP2 domain 3 (GST-tagged)
# Assay: gcPBM binding intensity (ln(normalized median fluorescence intensity)); higher = stronger DNA binding
# Procedure, shortened: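 Each value is the highest Masliner-normalised natural-log median intensity across replicate spots of either orientation of a probe. The probes were primer-extended double-stranded 36-bp intergenic genomic sequences on an Agilent 4 × 180k array, alongside negative controls, exposed for 1 h to GST-tagged P. falciparum DNA-binding domains expressed in E. coli. Bound protein was picked up with Alexa488 anti-GST antibody and scanned at 488 nm.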
row,Sequence,gcPBM binding intensity (ln)
1,ATACAGTTGCATATGGTGCACGAATAATACACCTAT,11 ± 0.25
2,AAAATTATCGTTATATGTACGCATCTTAATACGTAT [XGTACX_site4063],7.79 ± 0.4
3,CACATATATATGTGTGCATGTTGTATTATATATTTA [TGCATGCA_site632],8.69 ± 0.46
4,CACAAAAATAAACACACACACATATATATATATATA [CACACA_site4704],9.39 ± 0.42
5,TTAATATAGGGAAAAAAAAGAAAATCGAAAATGTGT [CACACA_negctrl_site834],8 ± 0.75
6,TCTACAATTATAATTACACACTATAAAAAAGAAAGA [CACACA_site2984],7.96 ± 0.35
7,ATTATTAAGTTTCACAAGAACATTGTTAACAATTTT [CACACA_negctrl_site1128],7.5 ± 0.64
8,ATCCTCTTTACAATATGTACATAAATATATATTTAT [XGTACX_site8001],8.47 ± 0.43
9,AATAAATACTAAATGGTGCAAAATTTTTTAACACTG,10.8 ± 0.42
10,AAAATTTCTTTTTTTTGTACATATATAATAATATAT [XGTACX_site7107],7.82 ± 0.39
11,ACTTCATTTTTTTTATGTACACAGAAGATTTACAAA [XGTACX_site4021],8.44 ± 0.47
12,ATGGATTATTTTTAAACATGCAGTAGTGATGAAAAA [TGCATGCA_site346],8.36 ± 0.53
13,AAAAATGAATTATTTTGTACATATATATATATATAT [XGTACX_site3410],9.48 ± 0.54
14,AATATATATATATGTGCACACATATATAATATGTAT [CACACA_site716],9.2 ± 0.58
15,TATTTTTCCATAAAAATTTATATAGAAACAAATAAT [GTGCAC_negctrl_site103],7.75 ± 0.46
16,ATCGGTAATATTAACACACACATTTATATATATTTA [CACACA_site1084],8.02 ± 0.41
17,AGGGAAAAAAAAAAAGTGCATTTGTATTAAATGAAT,9.9 ± 0.028
18,TATTTATAAATGAACACACACGCAATTTGAATCGAA [CACACA_site3371],8.04 ± 0.46
19,AGTGCATACATGAATTGTACTTTAAAATAAATTCTA [XGTACX_site8156],9.7 ± 0.52
20,ATGCTTATTATTTATTGTACTGAATAAATATATCTG [XGTACX_site4483],7.79 ± 0.46
21,AAATTTAAAAATAAAGAACACACATATGTAAAATAT [CACACA_site9252],7.91 ± 0.76
22,ATATATTGCACTTTTTGTACATAATGAAAAATTTTT [XGTACX_site8223],11.5 ± 1
23,AATTTAATATAATGCACACATAAAAAAAAAATCAAA [CACACA_site1],10.9 ± 0.65
24,GAATAAATTAAAAACGCATGTATCATTACTACATAA [TGCATGCA_site111],7.36 ± 0.48
25,TTATTATTATATGAATGTACTTAAAAATACATTTTG [XGTACX_site2959],7.43 ± 0.49
26,CATATAAAAAATATGGTGCAGTTTTTTTTTTTTTTT,10.2 ± 0.23
27,AAAAACAAAATTTGGAGTACAGTTATAATATTATTA [XGTACX_site5245],8 ± 0.24
